Measurements: PubChem BioAssay (EPA / NIEHS)
Calls of active or inactive are those of the source. How the source made its calls: active means hit-call score of the fitted dose curve at least 0.9, where 1 is the maximum; inactive means score below 0.9.

assay: ATG_ISRE_CIS: Attagene CIS-FACTORIAL HepG2 Assay for human Interferon Regulatory Factor 1 (IRF1) binding to an Interferon-Stimulated Response Element (ISRE) (AID 2282948); conditions: HepG2 ISRE cis-reporter (Attagene), mRNA transcription readout; actives raise or lower the signal
Experimental: ATG_CIS is a cell-based, multiplexed-readout assay that uses HepG2, a human liver cell line, with measurements taken at 24 hours after chemical dosing in a 24-well plate.ATG_ISRE_CIS is one of 52 assay component(s) measured or calculated from the ATG_CIS assay. It is designed to make measurements of mRNA induction, a form of inducible reporter, as detected with fluorescence intensity signals by Reverse transcription polymerase chain reaction (RT-PCR) and Capillary electrophoresis technology.Data from the assay component ATG_ISRE_CIS was analyzed into 1 assay endpoint. This assay endpoint, ATG_ISRE_CIS, was analyzed with bidirectional fitting relative to DMSO as the negative control and baseline of activity. Using a type of inducible reporter, measures of mRNA for gain or loss-of-signal activity can be used to understand the reporter gene at the transcription factor-level as they relate to the gene IRF1. Furthermore, this assay endpoint can be referred to as a primary readout, because this assay has produced multiple assay endpoints where this one serves a reporter gene function. To generalize the intended target to other relatable targets, this assay endpoint is annotated to the dna binding intended target family, where the subfamily is interferon regulatory factors.
Human liver HepG2 cells are transiently transfected with multiple reporter transcription units (MRTUs) in 6-well plates using FuGene 6 reagent (Roche; 3 ml FuGene/1 mg DNA). The MRTU constructs are regulated by a cis-regulating element (promoter). […] A major difference between the CIS and TRANS system is that in CIS activities of endogenous TFs are measured, whereas the TRANS assay evaluates changes in activities of exogenous, chimeric NR-Gal4 proteins. […] At the end of 24 hour incubation, total RNA was isolated using TriZol reagent (Invitrogen). The isolated RNA is then reverse-transcribed using oligo(dT) primer and Mo-MLV reverse transcriptase (Invitrogen) with DNAse I (Ambion) treatment for 30 min. The one-tenth of the produced cDNA was amplified by PCR using Taq DNA polymerase (Invitrogen) and two reporter sequence-specific primers. The PCR products were fluorescently labeled by primer extension with 6-arboxyfluorescein (6-FAM) 5'-labeled reporter sequence-specific primer (2 min at 95 C, 20 s at 68 C and 10 min at 72 C) and these products were digested with 5U of HpaI (New England Biolabs) for 2h at 37 C. The fragments were purified using Qiaquick PCR columns (Qiagen), analyzed on an ABI 3130xL genetic analyzer (Applied Biosystems) with peak positions identified by using a set of X-rhodamine (ROX)-labeled MapMarker1000 molecular weight standards (BioVentures). The raw capillary electrophoresis data was processed using Attagraph software (Attagene).

| Compound | outcome | AC50 |
| --- | --- | --- |
| CC(C)n1c(/C=C/[C@@H](O)C[C@@H](O)CC(=O)O)c(-c2ccc(F)cc2)c2ccccc21 | inactive | – |
| CCCOCCC | inactive | – |
| CC1=NN(c2cc(Cl)c(S(=O)(=O)O)cc2Cl)C(=O)C1N=Nc1ccc(S(=O)(=O)O)cc1 (stereo not given) | inactive | – |
| CC(C)(Oc1ccc(Cl)cc1)C(=O)O | inactive | – |
| C=CCOC(=O)C(=C)C | inactive | – |
| CNC[C@H](O)[C@@H](O)[C@H](O)[C@H](O)CO | inactive | – |
| CCCC(=O)OC/C=C(\C)CCC=C(C)C | inactive | – |
| CCCC(=O)OC | inactive | – |
| Cc1cc(O)cc(C)c1Cl | inactive | – |
| O=C1NC(=O)C2CC=CCC12 (stereo not given) | inactive | – |
| C/C=C(\C)C(=O)OCC/C=C\CC | inactive | – |
| CC(C)(C)NC(=O)[C@@H]1CN(Cc2cccnc2)CCN1C[C@@H](O)C[C@@H](Cc1ccccc1)C(=O)N[C@H]1c2ccccc2C[C@H]1O | inactive | – |
| c1ccc(CNc2ncnc3nc[nH]c23)cc1 | inactive | – |
| CN1CCCC1 | inactive | – |
| [O-][n+]1ccc(Cl)cc1 | inactive | – |
| OCCN(CCO)c1cccc(Cl)c1 | inactive | – |
| CCC(C)=NO | inactive | – |
| CCC(C)(CCC(C)C)C(=O)O (stereo not given) | inactive | – |
| Cc1cc(C)c(S(=O)(=O)O)cc1N=Nc1cc(S(=O)(=O)O)c2ccccc2c1O | inactive | – |
| Oc1cccc2ccccc12 | inactive | – |

| Compound | outcome | AC50 |
| --- | --- | --- |
| Cc1cc2nc3c(=O)[nH]c(=O)nc-3n(C[C@H](O)[C@H](O)[C@H](O)CO)c2cc1C | inactive | – |
| COC(=O)[C@]1(C)CCC[C@@]2(C)[C@H]1CC=C1C=C(C(C)C)CC[C@@H]12 | inactive | – |
| CCCC[N+]1(C)CCCC1 | inactive | – |
| O=C(O)Cc1c[nH]c2ccccc12 | inactive | – |
| COC(=O)CCSCCC(=O)OC | inactive | – |
| C=C(C)C(=O)OCCCCCC | inactive | – |
| C=C(C)C(=O)OCC1CCCO1 (stereo not given) | inactive | – |
| CCCCCCOC(=O)CCCCCCCC(=O)OCCCCCC | inactive | – |
| CN(C)c1ccc(C(c2ccccc2)c2ccc(N(C)C)cc2)cc1 | inactive | – |
| CCCCCCC1CCCC(=O)O1 (stereo not given) | inactive | – |
| O=S(=O)(O)c1cccc2ccccc12 | inactive | – |
| OCCOCCOCCOCCOCCO | inactive | – |
| CC1(C)S[C@@H]2[C@H](NC(=O)[C@H](N)c3ccccc3)C(=O)N2[C@H]1C(=O)O | inactive | – |
| O=C(O)/C=C\C(=O)O | inactive | – |
| C=CN1CCCCCC1=O | inactive | – |
| CN(C)Cc1cc(C(C)(C)C)c(O)c(C(C)(C)C)c1 | inactive | – |
| CC(C)CC(=O)CC(C)C | inactive | – |
| CN(C)N=Nc1ccccc1 | inactive | – |
| CC/C=C\CC/C=C/C(OCC)OCC | – | 142 µM (active) |
| CCC(=O)OCc1ccc(OC)cc1 | inactive | – |
